PubChem BioAssay AID1159580 (chemical genetic matrix, 2015)
Values joined by “and” are separate entries in the source; they are usually repeats but may differ in a detail not shown here. Identical values can stand only once. Out of some 5,500 compounds screened, about 2,000 (36%) were called active. Not shown: some 18% with an inconclusive outcome. This is one part of the list. Unmarked numbers belong to inactive results. Rule as the data show it: active = normalized growth mostly below about 0.91 (no sharp cut-off); inconclusive = no clear call, values can overlap the other calls; inactive = mostly above about 0.92.

Assay: chemical genetic growth profiling, strain panel (AID 1159580);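 also: tested at 20 µM; growth read once vehicle control cultures reached saturation at 30 °C; 1 = growth at the plate median or of vehicle wells; lower values mean less growth of the strain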
Details: growth OD

## O=c1c(O)c(-c2cc(O)c(O)c(O)c2)oc2cc(O)cc(O)c12
S. cerevisiae deletion strains, locus YAL040C, strain CLN3, stronger effect = lower value
  normalized growth: 1.07
S. cerevisiae deletion strains, locus YBR021W, strain FUR4, stronger effect = lower value
  normalized growth: 1.01
S. cerevisiae deletion strains, locus YBR229C, strain ROT2, stronger effect = lower value
  normalized growth: 1
S. cerevisiae deletion strains, locus YCL029C, strain bik1, stronger effect = lower value
  normalized growth: 1.02
S. cerevisiae deletion strains, locus YCL061C, strain MRC1 (second series), stronger effect = lower value
  normalized growth: 0.985
S. cerevisiae deletion strains, locus YDL035C, strain GPR1, stronger effect = lower value
  normalized growth: 0.972
S. cerevisiae deletion strains, locus YDL074C, strain BRE1, stronger effect = lower value
  normalized growth: 1.01
S. cerevisiae deletion strains, locus YDL101C, strain DUN1, stronger effect = lower value
  normalized growth: 1.03
S. cerevisiae deletion strains, locus YDL185W, strain tfp1, stronger effect = lower value
  normalized growth: 1.02
S. cerevisiae deletion strains, locus YDL192W, strain arf1, stronger effect = lower value
  normalized growth: 1.02
S. cerevisiae deletion strains, locus YDR101C, strain arx1, stronger effect = lower value
  normalized growth: 1
S. cerevisiae deletion strains, locus YDR150W, strain NUM1, stronger effect = lower value
  normalized growth: 1.02
S. cerevisiae deletion strains, locus YDR162C, strain NBP2, stronger effect = lower value
  normalized growth: 0.963
S. cerevisiae deletion strains, locus YDR318W, strain mcm21, stronger effect = lower value
  normalized growth: 1.01
S. cerevisiae deletion strains, locus YDR363W, strain ESC2, stronger effect = lower value
  normalized growth: 1.03
S. cerevisiae deletion strains, locus YDR388W, stronger effect = lower value
  normalized growth: 1.02
S. cerevisiae deletion strains, locus YDR502C, strain sam2, stronger effect = lower value
  normalized growth: 1
S. cerevisiae deletion strains, locus YEL061C, strain CIN8, stronger effect = lower value
  normalized growth: 1
S. cerevisiae deletion strains, locus YER002W, strain NOP16, stronger effect = lower value
  normalized growth: 1
S. cerevisiae deletion strains, locus YER110C, stronger effect = lower value
  normalized growth: 1.03
S. cerevisiae deletion strains, locus YER155C, strain BEM2, stronger effect = lower value
  normalized growth: 0.999
S. cerevisiae deletion strains, locus YER167W, strain BCK2, stronger effect = lower value
  normalized growth: 0.997
S. cerevisiae deletion strains, locus YGL078C, strain dbp3, stronger effect = lower value
  normalized growth: 1
S. cerevisiae deletion strains, locus YGL086W, strain mad1, stronger effect = lower value
  normalized growth: 1
S. cerevisiae deletion strains, locus YGL248W, strain PDE1, stronger effect = lower value
  normalized growth: 1.03
S. cerevisiae deletion strains, locus YGR078C, strain PAC10, stronger effect = lower value
  normalized growth: 0.959
S. cerevisiae deletion strains, locus YGR135W, strain pre9, stronger effect = lower value
  normalized growth: 0.998
S. cerevisiae deletion strains, locus YGR229C, strain SMI1, stronger effect = lower value
  normalized growth: 0.416 (active)
S. cerevisiae deletion strains, locus YGR252W, strain gcn5, stronger effect = lower value
  normalized growth: 1
S. cerevisiae deletion strains, locus YHR030C, strain SLT2, stronger effect = lower value
  normalized growth: 1.01
S. cerevisiae deletion strains, locus YHR079C, strain IRE1 (second series), stronger effect = lower value
  normalized growth: 1.01
S. cerevisiae deletion strains, locus YHR094C, strain hxt1, stronger effect = lower value
  normalized growth: 1.03
S. cerevisiae deletion strains, locus YHR129C, strain ARP1, stronger effect = lower value
  normalized growth: 1.02
S. cerevisiae deletion strains, locus YHR200W, strain rpn10, stronger effect = lower value
  normalized growth: 1.02
S. cerevisiae deletion strains, locus YIL066C, strain RNR3, stronger effect = lower value
  normalized growth: 0.976
S. cerevisiae deletion strains, locus YIL073C, strain SPO22, stronger effect = lower value
  normalized growth: 1.03
S. cerevisiae deletion strains, locus YIL125W, strain kgd1, stronger effect = lower value
  normalized growth: 1.02
S. cerevisiae deletion strains, locus YIR030C, strain dcg1, stronger effect = lower value
  normalized growth: 1
S. cerevisiae deletion strains, locus YJL095W, strain BCK1, stronger effect = lower value
  normalized growth: 1.05
S. cerevisiae deletion strains, locus YJL134W, strain LCB3, stronger effect = lower value
  normalized growth: 1
S. cerevisiae deletion strains, locus YJL168C, strain set2, stronger effect = lower value
  normalized growth: 1.01
S. cerevisiae deletion strains, locus YJL187C, strain SWE1 (second series), stronger effect = lower value
  normalized growth: 1.05
S. cerevisiae deletion strains, locus YJR043C, strain POL32, stronger effect = lower value
  normalized growth: 0.965
S. cerevisiae deletion strains, locus YJR075W, strain HOC1, stronger effect = lower value
  normalized growth: 0.993
S. cerevisiae deletion strains, locus YKL009W, strain mrt4, stronger effect = lower value
  normalized growth: 0.996
S. cerevisiae deletion strains, locus YKL068W, stronger effect = lower value
  normalized growth: 1.01
S. cerevisiae deletion strains, locus YKL085W, strain MDH1 (second series), stronger effect = lower value
  normalized growth: 1
S. cerevisiae deletion strains, locus YKL085W, strain MDH1, stronger effect = lower value
  normalized growth: 1
S. cerevisiae deletion strains, locus YKL190W, strain CNB1, stronger effect = lower value
  normalized growth: 1.01
S. cerevisiae deletion strains, locus YKR001C, strain vps1, stronger effect = lower value
  normalized growth: 1.01
S. cerevisiae deletion strains, locus YLR039C, strain RIC1, stronger effect = lower value
  normalized growth: 1
S. cerevisiae deletion strains, locus YLR058C, strain SHM2, stronger effect = lower value
  normalized growth: 1.01
S. cerevisiae deletion strains, locus YLR102C, strain apc9, stronger effect = lower value
  normalized growth: 1.02
S. cerevisiae deletion strains, locus YLR262C, strain YPT6, stronger effect = lower value
  normalized growth: 0.997
S. cerevisiae deletion strains, locus YLR268W, strain sec22, stronger effect = lower value
  normalized growth: 1.03
S. cerevisiae deletion strains, locus YLR330W, strain CHS5, stronger effect = lower value
  normalized growth: 1.01
S. cerevisiae deletion strains, locus YLR342W, strain FKS1 (second series), stronger effect = lower value
  normalized growth: 1.04
S. cerevisiae deletion strains, locus YLR371W, strain rom2, stronger effect = lower value
  normalized growth: 1.01
S. cerevisiae deletion strains, locus YLR418C, strain cdc73, stronger effect = lower value
  normalized growth: 0.981
S. cerevisiae deletion strains, locus YML016C, strain PPZ1, stronger effect = lower value
  normalized growth: 1
S. cerevisiae deletion strains, locus YML032C, strain rad52, stronger effect = lower value
  normalized growth: 1
S. cerevisiae deletion strains, locus YML124C, strain tub3, stronger effect = lower value
  normalized growth: 1.01
S. cerevisiae deletion strains, locus YMR078C, strain ctf18, stronger effect = lower value
  normalized growth: 1.01
S. cerevisiae deletion strains, locus YMR223W, strain ubp8, stronger effect = lower value
  normalized growth: 1
S. cerevisiae deletion strains, locus YMR263W, strain SAP30, stronger effect = lower value
  normalized growth: 1.05
S. cerevisiae deletion strains, locus YMR307W, strain GAS1, stronger effect = lower value
  normalized growth: 0.969 and 0.876
S. cerevisiae deletion strains, locus YNL067W, strain RPL9B, stronger effect = lower value
  normalized growth: 1.06
S. cerevisiae deletion strains, locus YNL175C, strain NOP13, stronger effect = lower value
  normalized growth: 0.999
S. cerevisiae deletion strains, locus YNL197C, strain WHI3, stronger effect = lower value
  normalized growth: 0.997
S. cerevisiae deletion strains, locus YNL224C, strain SQS1, stronger effect = lower value
  normalized growth: 0.967
S. cerevisiae deletion strains, locus YNL233W, strain BNI4, stronger effect = lower value
  normalized growth: 1.05
S. cerevisiae deletion strains, locus YNL250W, strain rad50, stronger effect = lower value
  normalized growth: 1.02
S. cerevisiae deletion strains, locus YNL271C, strain bni1, stronger effect = lower value
  normalized growth: 1.01
S. cerevisiae deletion strains, locus YNL298W, strain CLA4, stronger effect = lower value
  normalized growth: 1.02
S. cerevisiae deletion strains, locus YNL307C, strain MCK1, stronger effect = lower value
  normalized growth: 1.02
S. cerevisiae deletion strains, locus YNL322C, strain KRE1, stronger effect = lower value
  normalized growth: 0.898 (active)
S. cerevisiae deletion strains, locus YNR052C, strain pop2, stronger effect = lower value
  normalized growth: 1
S. cerevisiae deletion strains, locus YOL006C, strain TOP1, stronger effect = lower value
  normalized growth: 1.08
S. cerevisiae deletion strains, locus YOL012C, strain htz1
  normalized growth: 0.839
S. cerevisiae deletion strains, locus YOL147C, strain pex11, stronger effect = lower value
  normalized growth: 1.02
S. cerevisiae deletion strains, locus YOR061W, strain CKA2, stronger effect = lower value
  normalized growth: 0.99
S. cerevisiae deletion strains, locus YOR069W, strain VPS5, stronger effect = lower value
  normalized growth: 1.01
S. cerevisiae deletion strains, locus YOR083W, strain WHI5 (second series), stronger effect = lower value
  normalized growth: 0.957
S. cerevisiae deletion strains, locus YOR136W, strain idh2, stronger effect = lower value
  normalized growth: 1.03
S. cerevisiae deletion strains, locus YOR144C, strain elg1, stronger effect = lower value
  normalized growth: 1.01
S. cerevisiae deletion strains, locus YOR184W, strain ser1, stronger effect = lower value
  normalized growth: 1
S. cerevisiae deletion strains, locus YOR316C, strain cot1, stronger effect = lower value
  normalized growth: 1.02
S. cerevisiae deletion strains, locus YPL055C, strain LGE1, stronger effect = lower value
  normalized growth: 1.01
S. cerevisiae deletion strains, locus YPL241C, strain CIN2, stronger effect = lower value
  normalized growth: 0.995
S. cerevisiae deletion strains, locus YPR119W, strain clb2, stronger effect = lower value
  normalized growth: 1.01
S. cerevisiae deletion strains, locus YPR141C, strain kar3, stronger effect = lower value
  normalized growth: 1.01
S. cerevisiae deletion strains, locus YPR163C, strain tif3, stronger effect = lower value
  normalized growth: 1.01
S. cerevisiae deletion strains, locus YPR167C, strain met16, stronger effect = lower value
  normalized growth: 1.01
S. cerevisiae deletion strains, strain wtn01, stronger effect = lower value
  normalized growth: 1.02
S. cerevisiae strains, strain wild type, stronger effect = lower value
  normalized growth: 1.01
